Source: PubChem (National Center for Advancing Translational Sciences (NCATS))
Rows were chosen to be rich in hits. Some 3.7% of all compounds tested hit in one or more screens of this group.
S2 tox = reduces viability in counter-screen for ATXN expression inhibitors; Potency, µM (doses to about 56.7 µM), actives largely listed as cytotoxic; S2 cells (HEK-293 line with an ATXN2-luciferase reporter) viability, CellTiter-Fluor protease fluorescence, 24 h; 0.49% of 400,000 active; also: nearly all actives have a fitted effect of over 40% in size
GLP1R inv ag = inverse agonists of human GLP-1 receptor | HEK293 GLP-1R CRE-luciferase, luminescence, 24 h; GLP-1R form is constitutively active | Potency, µM (top dose mostly 38.3 µM), usual class: inhibitors | 1.6% of 410,000 active; also: nearly all actives have a fitted effect of over 55% in size
Target sequence (P43220 whole entry, looked up): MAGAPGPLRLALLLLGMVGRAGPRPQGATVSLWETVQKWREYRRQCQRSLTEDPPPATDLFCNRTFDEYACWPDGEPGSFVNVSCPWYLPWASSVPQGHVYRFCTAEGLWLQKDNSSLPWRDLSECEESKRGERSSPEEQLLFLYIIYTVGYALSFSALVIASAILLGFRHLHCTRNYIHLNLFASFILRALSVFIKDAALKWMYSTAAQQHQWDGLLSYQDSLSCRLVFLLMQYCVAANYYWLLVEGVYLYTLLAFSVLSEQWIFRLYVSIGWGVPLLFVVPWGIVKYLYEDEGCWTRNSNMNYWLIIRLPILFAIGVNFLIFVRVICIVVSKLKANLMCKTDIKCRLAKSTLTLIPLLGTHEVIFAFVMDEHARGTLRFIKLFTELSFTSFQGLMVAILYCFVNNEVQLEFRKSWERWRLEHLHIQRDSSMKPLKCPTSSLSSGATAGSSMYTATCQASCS
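Constitutively active GLP-1R drives a cAMP-responsive luciferase in stably transfected HEK293 cells; test compounds are added after overnight (12 h) attachment and left 24 hr, and signal loss in luminescence marks inhibition.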
TGFb SMAD3 inh = TGF-b pathway inhibition; HepG2 CAGA-GFP TGF-b/SMAD3 reporter, GFP fluorescence, 18 h; TGF-beta stimulated, 500 pg/mL final; Potency, µM (series often up to 46.1 µM), actives largely listed as inhibitors; 1.2% of 410,000 active; AID 588855; also: nearly all actives have a fitted effect of over 65% in size
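GFP signal (ex488/em500-530) from TGF-beta-stimulated HEPG2 CAGA-GFP cells, 500 pg/mL final, 18 h at 37 degrees C in DMEM plus 1% FBS, normalized to unstimulated and DMSO-stimulated controls.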
GLP1R ag = agonists of human GLP-1 receptor | P43220 | HEK293 GLP-1R CRE-luciferase, luminescence, 4-6 h; cells express a hypersensitive GLP-1R form | Potency, µM (doses to about 45.6 µM), hits mostly activators | 0.007% of 380,000 active | AID 624172
ATXN2 expr inh = inhibitors of ATXN2 expression; HEK-293 ATXN2-luciferase reporter, luminescence, 24 h; Potency, µM (doses to about 57 µM), most hits filed as inhibitors; 0.72% of 360,000 active; AID 1745845; also: nearly all actives have a fitted effect of over 55% in size
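qHTS (up to 57 uM final) was run with 24 h compound exposure of reporter cells at 37 °C. Each well was multiplexed: SteadyGlo luminescence measured ATXN2-luciferase expression after a fluorogenic Gly-Phe-AFC viability readout (25 uM final).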
HepG2 tox-1 = HepG2 cytotoxicity, counter-screen for TGF-b inhibitors; AID 588856; HepG2 CAGA-GFP viability, ATP luminescence, 18 h; Potency, µM (doses to about 46.1 µM), hits mostly cytotoxic; 0.76% of 410,000 active
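HepG2 CAGA-GFP cells (1000/well, DMEM with 1% FBS) received compound, then TGF-beta at 500 pg/mL final, and were incubated 18 hours at 37 degrees C. Viability was read by CellTiter-Glo luminescence. Media-only wells were set as complete cell-killing and DMSO as no toxicity.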
TGFb CAGA inh = TGF-b pathway inhibition, cherry-pick retest; 63% of 1,600 active; shares compounds with TGFb SMAD3 inh; Potency, µM (top dose mostly 46.1 µM), actives largely listed as inhibitors; HepG2 CAGA-GFP TGF-b reporter, GFP fluorescence, 18 h; cells stimulated with TGF-beta, 500 pg/mL; also: nearly all actives have a fitted effect of over 65% in size
HepG2 tox-2 = toxic to HepG2 cells in TGF-b counterscreen; shares compounds with TGFb SMAD3 inh; HepG2 CAGA-GFP viability, ATP luminescence, 18 h; cells stimulated with TGF-beta, 500 pg/mL; Potency, µM (titrated, usually from 46.1 µM), most hits filed as inhibitors; 27% of 1,600 active; also: nearly all actives have a fitted effect of over 70% in size
CCL64 TGFb inh = orthogonal confirmation of TGF-b inhibitors in CCL64 cells | shares compounds with TGFb SMAD3 inh | CCL64 CAGA-GFP reporter, TGF-b stimulated, GFP fluorescence, 18 h | Potency, µM (titrated, usually from 46.1 µM), actives largely listed as inhibitors | 41% of 1,600 active | AID 720536; also: nearly all actives have a fitted effect of over 65% in size
COP TGFb inh = blocks TGF-b signaling in HepG2 COP reporter; shares compounds with TGFb SMAD3 inh; HepG2 COP-GFP TGF-b reporter, GFP fluorescence, 18 h; cells stimulated by added recombinant TGF-beta; Potency, µM (series often up to 46.1 µM), most hits filed as inhibitors; 3% of 1,600 active; also: nearly all actives have a fitted effect of over 70% in size
A number is an active result. Calls follow the shape of the dose curve; as a rule, active = well fitted curve in the direction sought with a large enough effect; inconclusive = small, poorly fitted or top-dose-only effect, or another doubt; inactive = no such curve, though single readings can be large; an effect the other way counts as inactive or inconclusive.

For O=C(Nc1cc2ccc(O)cc2oc1=O)c1ccccc1 the results were S2 tox inactive, GLP1R inv ag inactive, TGFb SMAD3 inh inactive, ATXN2 expr inh inactive and HepG2 tox-1 inactive.
For COc1cccc2c1C(CO)N1C(C#N)C3CC(C(=O)O)C(C1C2)N3C (stereo not drawn) the results were S2 tox inactive, GLP1R inv ag inconclusive, TGFb SMAD3 inh 1.3µM, GLP1R ag inactive, ATXN2 expr inh 0.28µM, HepG2 tox-1 inactive, TGFb CAGA inh 0.65µM, HepG2 tox-2 0.52µM, CCL64 TGFb inh 7.3µM and COP TGFb inh inactive.
`Cc1[nH]n(-c2ccccc2)c(=S)c1C=NCCCN=Cc1c(C)[nH]n(-c2ccccc2)c1=S` gave S2 tox inconclusive, GLP1R inv ag inconclusive, TGFb SMAD3 inh 0.56µM, GLP1R ag inactive, ATXN2 expr inh inconclusive, HepG2 tox-1 inactive, TGFb CAGA inh inactive, HepG2 tox-2 inactive, CCL64 TGFb inh inactive and COP TGFb inh inactive.
Screening O=C(CSC1=Nc2ccccc2C2=NC(Cc3ccccc3)C(=O)N12)Nc1cccc(Cl)c1 (stereo not drawn) returned S2 tox inconclusive, GLP1R inv ag inconclusive, TGFb SMAD3 inh inconclusive, ATXN2 expr inh inactive and HepG2 tox-1 inactive.
For COc1ccccc1-c1cn[nH]c1-c1ccc(OCc2ccccc2)cc1O the results were S2 tox inactive, GLP1R inv ag inconclusive, TGFb SMAD3 inh inconclusive, GLP1R ag inactive, ATXN2 expr inh inactive and HepG2 tox-1 inactive.
`CCNC(=O)c1ccc2c(c1)nc1n2CCCCC1` gave GLP1R inv ag inactive, TGFb SMAD3 inh inactive and HepG2 tox-1 inactive.
`CCn1c2ccccc2c2cc(NC(=O)c3cc(OC)c(OC)c(OC)c3)ccc21` gave S2 tox inconclusive, GLP1R inv ag inconclusive, TGFb SMAD3 inh 0.79µM, GLP1R ag inactive, ATXN2 expr inh inactive, HepG2 tox-1 inactive, TGFb CAGA inh 0.37µM, HepG2 tox-2 inactive, CCL64 TGFb inh 1.3µM and COP TGFb inh inactive.
Screening CN(Cc1ccccc1)C(=O)c1ccc(Nc2nc(C(N)COCc3ccccc3)cs2)nc1 (stereo not drawn) returned S2 tox inconclusive, GLP1R inv ag inconclusive, TGFb SMAD3 inh inconclusive, GLP1R ag inactive, ATXN2 expr inh inconclusive and HepG2 tox-1 inactive.
For CCC1CCCCN1S(=O)(=O)c1ccc(NC(=O)c2nc(S(C)(=O)=O)ncc2Cl)cc1 (stereo not drawn) the results were S2 tox 13µM, GLP1R inv ag inconclusive, TGFb SMAD3 inh 4.5µM, GLP1R ag inactive, ATXN2 expr inh 16µM, HepG2 tox-1 4µM, TGFb CAGA inh 3.7µM, HepG2 tox-2 6.5µM, CCL64 TGFb inh 2.1µM and COP TGFb inh 9.2µM.
CO[C@H]1[C@@H](O)[C@H](N)[C@@H](O[C@H]2O[C@@H]([C@H](C)N)CC[C@H]2N)[C@H](O)[C@@H]1N(C)C(=O)CN was read as GLP1R ag inactive.
Screening O=C(NCC(c1ccco1)N1CCCCC1)c1ccc(COc2ccc(Cl)cc2)cc1 (stereo not drawn) returned S2 tox inconclusive, GLP1R inv ag 2.8µM, TGFb SMAD3 inh 13µM, GLP1R ag inactive, ATXN2 expr inh inconclusive, HepG2 tox-1 inactive, TGFb CAGA inh 16µM, HepG2 tox-2 inconclusive, CCL64 TGFb inh 16µM and COP TGFb inh inactive.
`C[C@]12c3[nH]c4cc(-c5ccco5)ccc4c3CCN1C(=O)[C@@H](CC(=O)NCc1cccc(C(F)(F)F)c1)C[C@@H]2C(=O)N1CCCCC1` gave S2 tox inconclusive, GLP1R inv ag inconclusive, TGFb SMAD3 inh 7.94µM, GLP1R ag inactive, ATXN2 expr inh inconclusive, HepG2 tox-1 inactive, TGFb CAGA inh 16.4µM, HepG2 tox-2 inconclusive, CCL64 TGFb inh inconclusive and COP TGFb inh inactive.
For CCc1ccc(OCC(=O)Nc2ccc(-c3cc4ccccc4oc3=O)c(OC)c2)cc1 the results were S2 tox inconclusive, GLP1R inv ag inconclusive, TGFb SMAD3 inh inconclusive, GLP1R ag inactive, ATXN2 expr inh inactive, HepG2 tox-1 inactive, TGFb CAGA inh inconclusive, HepG2 tox-2 inactive, CCL64 TGFb inh inactive and COP TGFb inh inactive.
`Cc1ccc(CNC(=O)C(=O)Nc2c3c(nn2-c2ccc(F)cc2)CSC3)cc1` gave S2 tox inactive, GLP1R inv ag inactive, TGFb SMAD3 inh inactive, ATXN2 expr inh inactive and HepG2 tox-1 inactive.
For COc1ccc(-c2nnn(CC(=O)N3CCN(c4ccccc4OC)CC3)n2)cc1 the results were S2 tox inactive, GLP1R inv ag inactive, TGFb SMAD3 inh 3.55µM, GLP1R ag inactive, ATXN2 expr inh inactive, HepG2 tox-1 inactive, TGFb CAGA inh inactive, HepG2 tox-2 inactive, CCL64 TGFb inh inconclusive and COP TGFb inh inactive.
`CCOc1nc(N=C(N)N)nc2c(C)cccc12` gave S2 tox inconclusive, GLP1R inv ag inactive, TGFb SMAD3 inh 7.9µM, GLP1R ag inactive, ATXN2 expr inh inconclusive, HepG2 tox-1 inactive, TGFb CAGA inh 16µM, HepG2 tox-2 inconclusive, CCL64 TGFb inh inactive and COP TGFb inh inactive.
Screening O=S(=O)(Nc1ccc(C(O)(C(F)(F)F)C(F)(F)F)cc1)c1cccc2cccnc12 returned S2 tox inconclusive, GLP1R inv ag inconclusive, TGFb SMAD3 inh 17.8µM, GLP1R ag inactive, ATXN2 expr inh inconclusive, HepG2 tox-1 inactive, TGFb CAGA inh 14.6µM, HepG2 tox-2 inactive, CCL64 TGFb inh inactive and COP TGFb inh inactive.
c1ccc2nc(-c3ccncc3)ccc2c1 was read as S2 tox inactive, GLP1R inv ag inactive, TGFb SMAD3 inh inactive, GLP1R ag inactive, ATXN2 expr inh inactive and HepG2 tox-1 inactive.
`COc1ccc(C(=O)/C=C/C(=O)N(CC(=O)NC2CCCCC2)Cc2ccccc2)c(O)c1` gave S2 tox inconclusive, GLP1R inv ag inactive, TGFb SMAD3 inh inconclusive, GLP1R ag inactive, ATXN2 expr inh inconclusive and HepG2 tox-1 inactive.
Screening Cc1cc(Cl)c(S(=O)(=O)N2CCN(c3ccccn3)CC2)cc1OCC(=O)NC1CCCCC1 returned S2 tox inconclusive, GLP1R inv ag inconclusive, TGFb SMAD3 inh 10µM, GLP1R ag inactive, HepG2 tox-1 inactive, TGFb CAGA inh 12µM, HepG2 tox-2 inconclusive, CCL64 TGFb inh inactive and COP TGFb inh inactive.
